# High-throughput results deposited in PubChem by National Center for Advancing Translational Sciences (NCATS).
# This is a sample that favours compounds with a hit; in the whole collection about 4.8% have one here.
# ATXN2 expr inh = reduces ATXN2 reporter expression in HEK-293 cells; Potency, µM (titrated, usually from 57 µM), actives largely listed as inhibitors; AID 1745845; HEK-293 ATXN2-luciferase reporter, luminescence, 24 h; 360,000 tested, 0.72% active; also: nearly all actives have a fitted effect of over 55% in size
#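 qHTS (up to 57 uM final) was run with 24 h compound exposure of reporter cells at 37 °C. Each well was multiplexed: SteadyGlo luminescence measured ATXN2-luciferase expression after a fluorogenic Gly-Phe-AFC viability readout (25 uM final).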
# S2 tox = reduces viability in counter-screen for ATXN expression inhibitors; S2 cells (HEK-293 line with an ATXN2-luciferase reporter) viability, CellTiter-Fluor protease fluorescence, 24 h; Potency, µM (doses to about 56.7 µM), hits mostly cytotoxic; 400,000 tested, 0.49% active; AID 651635; also: nearly all actives have a fitted effect of over 40% in size
# USP1-UAF1 inh = blocks the human USP1/UAF1 deubiquitinase complex; recombinant USP1/UAF1, Ub-Rhodamine cleavage fluorescence; Potency, µM (doses to about 57.1 µM), most hits filed as inhibitors; 390,000 tested, 0.23% active; AID 743255; also: nearly all actives have a fitted effect of over 60% in size
#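 In this screen, compounds sit with the deubiquitinase complex (1nM) for 15 min at room temperature before Ub-Rho is added at 150nM final. Fluorescence rise is then followed for 6 reads every 60 seconds.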
# IL-1B inflam inh = inhibitors of inflammasome signaling (IL-1 beta secretion); activity change, % at 57.5 µM; THP-1 LPS/ATP IL-1B secretion, AlphaLISA, 16 h; stronger effect = lower value; 360,000 tested, 4.7% active; in the data active = activity change below about -50%; inconclusive = mostly about -30% to -49%
#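 THP-1 cells pretreated 1 hr with compounds (up to 57.5 uM final), then stimulated with LPS (250 ng/mL final) plus ATP (1.25 mM final); secreted IL-1B measured by AlphaLISA after 16 hr, decreased signal indicating inhibition.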
# USP2a block = inhibitors of human ubiquitin-specific protease USP2a; O75604; USP2 core, Ub-CHOP2 coupled fluorogenic reporter, 485/531; Potency, µM (series often up to 38.3 µM), actives largely listed as inhibitors; 330,000 tested, 0.01% active; AID 463254
# Target sequence (O75604 whole entry, looked up): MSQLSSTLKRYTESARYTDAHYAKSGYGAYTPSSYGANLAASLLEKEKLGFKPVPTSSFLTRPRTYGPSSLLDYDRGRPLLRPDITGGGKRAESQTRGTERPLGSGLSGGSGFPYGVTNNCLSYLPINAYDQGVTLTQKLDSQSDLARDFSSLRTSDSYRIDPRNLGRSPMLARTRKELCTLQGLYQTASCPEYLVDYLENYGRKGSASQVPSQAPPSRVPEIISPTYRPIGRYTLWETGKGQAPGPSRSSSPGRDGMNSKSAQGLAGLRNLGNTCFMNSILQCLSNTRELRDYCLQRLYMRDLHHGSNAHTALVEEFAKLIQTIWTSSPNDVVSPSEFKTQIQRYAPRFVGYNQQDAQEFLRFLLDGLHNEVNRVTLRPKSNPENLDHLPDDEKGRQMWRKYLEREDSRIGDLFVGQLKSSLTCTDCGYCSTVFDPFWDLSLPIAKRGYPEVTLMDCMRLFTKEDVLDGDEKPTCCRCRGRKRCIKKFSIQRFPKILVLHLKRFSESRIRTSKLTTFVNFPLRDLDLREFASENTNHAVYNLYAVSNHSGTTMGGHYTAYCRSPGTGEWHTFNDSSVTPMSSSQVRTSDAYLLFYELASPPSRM
#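 USP2 core (10nM final) preincubated 30min RT with compound in 20mM Tris-HCl pH 8.0, 2mM CaCl2, 2mM beta-mercaptoethanol, 0.05% CHAPS; 25nM Ub-CHOP2 plus 25nM reporter substrate added, fluorescence (Ex485/Em531) read after 60min.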
# Hits are given with their value; – = inactive; ? = inconclusive; · = no result shown. Unless noted, calls follow the shape of the dose curve; as a rule, active = well fitted curve in the direction sought with a large enough effect; inconclusive = small, poorly fitted or top-dose-only effect, or another doubt; inactive = no such curve, though single readings can be large; an effect the other way counts as inactive or inconclusive.
SMILES,ATXN2 expr inh,S2 tox,USP1-UAF1 inh,IL-1B inflam inh,USP2a block
COc1ccc(Cl)cc1NC(=O)Cn1ccn(Cc2ccc(C)cc2)c(=O)c1=O,·,·,–,·,·
CCOc1ncccc1C(=O)N1CCN(S(=O)(=O)c2cccs2)CC1,·,–,–,–,–
CCN(CC)CCCn1c2c(c(SCC(=O)Nc3nc4ccccc4s3)nc1=O)CCC2,–,–,–,-51,–
O=C(Nc1ccc(Nc2ccccc2)cc1)c1c(F)c(F)c(F)c(F)c1F,–,–,–,-68,–
O=C(NCc1ccccc1Cl)c1cnc2sc(N3CCCCC3)nn2c1=O,–,–,–,·,·
Cc1cccc(CNc2ncnc3ccc(-c4cccc(Cl)c4)cc23)c1,·,·,·,·,–
N#CC1=C2SCN(Cc3ccccc3)CN2C(=O)CC1c1cccs1 (stereo not drawn),–,?,16µM,–,–
Cc1cccc(NC(=O)c2cc3ccccc3o2)c1,–,–,–,–,–
CCc1sc(C(=O)Nc2ccc(N3CCOCC3)cc2)cc1C,–,–,–,-64.1,–
COc1cc(/C=N\NC(=O)c2ccc(-c3ccccc3)cc2)cc(OC)c1O,–,–,–,?,–
CCOC(=O)c1cnc2c(ccc3ccccc32)c1Nc1ccc(C(C)=O)cc1,–,–,–,·,·
OCC1OC(Oc2cccc3ccccc23)C(O)C(O)C1O (stereo not drawn),–,–,–,–,–
CCOc1ccc2nc(N3CCCC(C(=O)NCCCN4C(C)CCCC4C)C3)sc2c1 (stereo not drawn),–,?,–,-69.7,–
COc1cc(=O)n2c(c1C(=O)N(C)Cc1nonc1C)CCN(Cc1cccc(Cl)c1)CC2,·,–,·,·,·
CC1CCCN(CCCOc2ccccc2-c2ccccc2)C1 (stereo not drawn),–,?,–,-82,–
Cc1cc(/C=N/NC(=O)c2cccc([N+](=O)[O-])c2)c(C)n1-c1ccccc1,·,–,–,-80,–
CCN(CC)CCCC(C)NC(=O)c1ccc(C(F)(F)F)cc1 (stereo not drawn),·,–,–,-50.1,–
CN(C)CC[C@@H](c1ccc(Cl)cc1)c1ccccn1,–,–,–,-110,·
Cc1ccc(C2=NC(C)(C)N=C2SCC(=O)Nc2ccc(Cl)cc2)cc1,–,–,–,-106,–
O=S(=O)(/N=C(\Sc1ccccc1)c1ccccc1)c1ccc(Cl)cc1,–,–,–,-53,–
CC(C)(C)c1csc(NC(=O)CCc2ccccc2)n1,–,–,–,-54,–
O=C(CCl)N1c2ccccc2SCC1c1ccccc1 (stereo not drawn),?,20µM,?,-105,–
O=C(Nc1ccc(F)cc1)C(Sc1nc2ccccc2[nH]1)c1ccccc1 (stereo not drawn),–,–,–,-54,–
COc1ccc(Oc2c(C=O)c3ccccc3n2C)cc1,–,–,–,?,–
CCOc1ccc(NC(=O)CN(C)C(=O)C2CCN(C(=O)c3ccc(Cl)cc3)CC2)cc1OCC,–,–,–,-51,–
SMILES,ATXN2 expr inh,S2 tox,USP1-UAF1 inh,IL-1B inflam inh,USP2a block
CCNc1nc(SCC(=O)Nc2ccc(Cl)c(Cl)c2)nc(N2CCOCC2)n1,–,?,?,-58.6,–
C=CCN(C(=O)CSc1nc2c(sc3ccccc32)c(=O)n1CCN(CC)CC)c1ccccc1,?,?,–,-80,–
CCOc1cc(/C=C2\C(=O)ON=C2C)ccc1OCc1ccccc1,?,?,–,-117.4,–
Oc1ccc(C[C@H]2CN([C@@H](Cc3ccccc3)CN3CCCC3CN3C(=S)NC[C@@H]3Cc3ccccc3)C(=S)N2CCc2ccccc2)cc1 (stereo partly drawn),–,?,·,–,·
O=C(C[n+]1cccc(CNC(=O)c2ccc(OC(F)F)cc2)c1)Nc1cccc(C(F)(F)F)c1,–,–,–,-70.9,–
Cc1ccc(SCCC(=O)N/N=C/c2ccccc2O)cc1,25µM,–,–,–,–
Cc1c(-c2cccc(Cl)c2)nc2ccccc2c1C(=O)OCC(=O)Nc1ccc2c(c1)OCO2,?,?,–,-59,–
O=C1/C(=C/c2cccc([N+](=O)[O-])c2)CCc2ccccc21,–,–,–,-121,–
O=C(c1ccccc1)C1CCN(C(=O)c2ccc(Cl)cc2)CC1,–,–,–,–,–
COc1cc(/C=C2\COC/C(=C\c3ccc(O)c(OC)c3)C2=O)ccc1O,?,·,–,-100.3,–
Cc1cnc(C(=O)NCc2c(C)ncc3c2CCN(C(=O)/C=C/c2cccs2)C3)cn1,·,–,·,·,·
C[C@@H]1CN([C@@H](C)CO)S(=O)(=O)c2ccc(C#CC3CCCCC3)cc2O[C@@H]1CN(C)Cc1cccnc1,28µM,?,–,-66,·
COc1ccccc1NC(=O)c1cnc(SCC(=O)NCC2CCCO2)n(C)c1=O (stereo not drawn),–,–,–,-97,–
CNC(=O)Nc1cccc(-c2cc(-c3c(Cl)cccc3Cl)no2)c1,–,–,–,-79,–
O=C(NCCNC(=O)c1ccc(-c2ccc(Cl)c(Cl)c2)o1)c1cnccn1,–,?,?,-73.6,–
CC[N+](CC)(CC)CC(=O)Nc1ccc(SC(F)F)cc1,–,–,–,-95.7,–
O=C(NCCSCc1c(F)cccc1Cl)Nc1ccccc1,–,–,–,-75,–
O=C(COC(=O)c1ccc(Cl)c([N+](=O)[O-])c1)Nc1ccccc1OC(F)F,–,?,–,–,–
OC(c1cc(-c2ccc(Cl)cc2)nc2ccccc12)C1CCCCN1 (stereo not drawn),·,?,–,-78.2,–
O=C1C(=C(c2ccccc2)N2CCOCC2)Cc2ccccc21,·,?,?,-104,·
C(#Cc1ccccc1)CN1CCCCC1,–,–,–,–,–
Cc1cccc(N2CC(C(=O)Nc3nccs3)CC2=O)c1C (stereo not drawn),–,–,–,–,–
COc1cccc(/C=C/C(=O)c2c(O)cc(C)oc2=O)c1O,–,?,–,-81,–
COCOCCn1cc(CN2CCS(=O)(=O)N(Cc3ccc(-c4ccc(OC)cc4)cc3)C(C(C)C)C2=O)nn1 (stereo not drawn),–,–,–,–,·
CCn1c(COc2cccc(C)c2C)nnc1SCC(=O)N1CCN(c2ccc(OC)cc2)CC1,–,–,–,–,–
SMILES,ATXN2 expr inh,S2 tox,USP1-UAF1 inh,IL-1B inflam inh,USP2a block
Cc1ccccc1C(=O)NNc1ncnc2c1cnn2-c1cccc(Cl)c1,–,–,–,·,·
Nc1ccc(C(=O)N2CC3CC(CN(Cc4ccccc4)C3)C2)cc1,–,–,·,·,·
COc1nc(C)cc(C)c1S(=O)(=O)c1ccccc1C,–,–,–,–,–
Cc1cn(C2CC(OC(=O)C(C)C)C(CO)O2)c(=O)[nH]c1=O (stereo not drawn),–,–,–,–,–
O=C(CNC(=O)c1ccc(Br)o1)NCc1ccc(Cl)cc1,–,–,–,–,–
CCC1CN(CCC(=O)N2CCCN(C(=O)c3ccco3)CC2)Cc2cc(OC)ccc2O1 (stereo not drawn),·,–,·,·,·
CNc1oc(-c2ccc(Cl)cc2)nc1C#N,–,–,–,–,–
